Data published in PubChem BioAssay (Tox21).
Inconclusive results are not listed. The source made the active and inactive calls. The call rests on the fitted dose curve.

Target: 5-hydroxytryptamine receptor 2A (Homo sapiens) (UniProt P28223)
Test: 5-hydroxytryptamine receptor 2A (HTR2A) small molecule agonists, cell-based qHTS assay (AID 1963587); further: nearly all actives have a fitted effect of over 30% in size
Settings: HTR2A-CHO cells, calcium flux fluorescence, agonist mode; series mostly up to 76.8 µM; activation: at the top concentration
Excerpt: National Center for Advancing Translational Sciences [NCATS]
Division of Preclinical Innovation [DPI]
U.S. Environmental Protection Agency [EPA]
National Institutes of Environmental Health Sciences [NIEHS]
National Toxicology Program [NTP]
U.S. Food and Drug Administration [FDA]
The HTR2A receptor is a subtype of the 5-HT2 receptor that belongs to the serotonin receptor family and is a G protein-coupled receptor (GPCR). The HTR2A-CHO cell line stably expressing human 5-hydroxytryptamine receptor 2A (HTR2A) can be used for screening agonists of interactions between 5-HT2 and its ligands. The HTR2A-CHO calcium flux assay is a homogeneous fluorescence-based assay for detecting the intracellular calcium level using FDSS kinetic plate reader system.
HTR2A-CHO cells were dispensed at 2000 cells/3uL/well in 1536-well black-clear bottom plates using a Multidrop Dispenser. After the assay plates were incubated at a 37 C/5% CO2 incubator for 18 h, 3 uL of Dye Loading Buffer was transferred to the assay plate by a Flying Reagent Dispenser. The assay plates were incubated at 37 C for 1h. For agonist mode, 23 nL of compounds dissolved in DMSO, positive controls or DMSO only was transferred to the assay plate by a pin tool. The fluorescence intensity in the plates was measured using FDSS 7000EX kinetic plate reader for 2 min at 1 sec intervals.
On the % scale 0 is the no-effect control and ±100 the full control effect.

Sequence of 5-hydroxytryptamine receptor 2A (Homo sapiens) (P28223 whole entry, looked up): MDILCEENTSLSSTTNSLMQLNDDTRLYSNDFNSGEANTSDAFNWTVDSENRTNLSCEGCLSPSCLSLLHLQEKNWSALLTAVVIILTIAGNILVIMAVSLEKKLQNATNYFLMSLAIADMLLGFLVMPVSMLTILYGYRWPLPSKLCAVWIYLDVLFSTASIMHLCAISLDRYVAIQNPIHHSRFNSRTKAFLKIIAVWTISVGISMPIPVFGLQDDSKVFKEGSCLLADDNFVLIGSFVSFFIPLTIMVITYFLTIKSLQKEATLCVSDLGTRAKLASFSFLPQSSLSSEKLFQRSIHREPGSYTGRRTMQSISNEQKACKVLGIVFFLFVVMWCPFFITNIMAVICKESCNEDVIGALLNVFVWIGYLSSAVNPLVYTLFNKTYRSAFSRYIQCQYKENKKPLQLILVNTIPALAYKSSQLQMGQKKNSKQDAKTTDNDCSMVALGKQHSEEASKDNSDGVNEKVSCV

| Compound | activation |
| --- | --- |
| O=S(=O)(O)c1ccc(N=Nc2c(O)ccc3ccccc23)cc1 | -2.73% (inactive) |
| CC(=O)SC[C@@H](Cc1ccccc1)C(=O)NCC(=O)OCc1ccccc1 | -19.8% [at 35.6 µM] (inactive) |
| COc1ccc(-c2cc(C(F)F)nn2-c2ccc(S(N)(=O)=O)cc2)cc1F | -2.86% [at 35.6 µM] (inactive) |
| ClC1=C(Cl)C1(Cl)Cl | 6.59% (inactive) |
| O=C(NC1CCN(CCc2c[nH]c3ccccc23)CC1)c1ccccc1 | -1.88% [at 35.6 µM] (inactive) |
| CCC(C(=O)OCCN1CCOC(c2ccccc2)C1C)c1ccccc1 (stereo not given) | -9.46% [at 35.6 µM] (inactive) |
| CC1CC(C)C(=O)C1=O (stereo not given) | -5.44% (inactive) |
| N=C(N)c1ccc(OCCCOc2ccc(C(=N)N)cc2)cc1 | -3.47% [at 35.6 µM] (inactive) |
| CCCCCCC1CCCC(=O)O1 (stereo not given) | -1.17% (inactive) |
| CCCCCC[C@@H](CCC)C(=O)O | -0.925% [at 35.6 µM] (inactive) |
| OCCN1C[C@H](O)[C@@H](O)[C@H](O)[C@H]1CO | 1.56% [at 35.6 µM] (inactive) |
| O=c1cc[nH]cc1 | 0.0442% (inactive) |
| CCc1cccc(C)c1 | -7.89% (inactive) |
| CC(=O)[C@H]1CC[C@H]2[C@@H]3C[C@H](C)C4=CC(=O)CC[C@]4(C)[C@H]3[C@@H](O)C[C@]12C | 7.98% [at 35.6 µM] (inactive) |
| CC(C)(C)C(=O)CC(=O)C(C)(C)C | 2.77% (inactive) |
| c1cnc2c(n1)CCCC2 | 4.3% (inactive) |
| O=C(CCCCCCCCC#CI)Oc1ccccc1 | -9.22% [at 35.6 µM] (inactive) |
| CCOC(=N)CC(=O)OCC | -0.259% (inactive) |
| CCCCCCCCN(C)CCCCCCCC | 1.51% (inactive) |
| CN(C)[C@@H]1C(=O)C(C(=O)NCN2CCCC2)=C(O)[C@@]2(O)C(=O)C3=C(O)c4c(O)cccc4[C@@](C)(O)C3C[C@@H]12 (stereo not given in full) | 5.35% [at 35.6 µM] (inactive) |

| Compound | activation |
| --- | --- |
| CCN(CC)C(C)=O | 2.15% (inactive) |
| C#CC(C)N(C)C(=O)Nc1ccc(Cl)cc1 (stereo not given) | -0.39% (inactive) |
| Cc1ccc(OC(=O)c2ccccc2O)cc1 | 4.44% (inactive) |
| Nc1ccc(C(=O)OCC(O)CO)cc1 (stereo not given) | 0.707% [at 35.6 µM] (inactive) |
| CC(C)(C)C(=O)C(=O)O | -2.08% (inactive) |
| CCCCC(CC)COC(=O)CC#N (stereo not given) | 1.27% (inactive) |
| Cc1ccccc1C(=O)O | 5.01% (inactive) |
| CCN1CN(CC)CN(CC)C1 | -0.999% (inactive) |
| CCOC(=O)[C@H](O)[C@@H](O)C(=O)OCC | -1.09% (inactive) |
| CC1=C2[C@@H]([C@H](C)CC[C@H]2/C=C(\C)C(=O)O)[C@H](O)C1 | -0.0772% (inactive) |
| Cc1c[nH]c2ccccc12 | 0.719% [at 35.6 µM] (inactive) |
| Cc1ccc(C=O)s1 | 0.529% (inactive) |
| O=C1c2ccccc2C(=O)c2cc(O)ccc21 | -7.6% (inactive) |
| Brc1ccc(-c2ccccc2)cc1 | -2.09% (inactive) |
| NCC(=O)CCC(=O)O | -0.164% [at 35.6 µM] (inactive) |
| N=C1C=CC(=C(c2ccc(N)cc2)c2ccc(N)cc2)C=C1 | 13.9% (inactive) |
| CCC(CC)C(=O)O | 0.02% (inactive) |
| C=CC(C)C#N (stereo not given) | 0.24% (inactive) |
| O=C(O)Cc1ccccc1Oc1ccc(Cl)cc1Cl | -11.6% [at 35.6 µM] (inactive) |
| CS(=O)(=O)c1ccc([C@@H](C[C@H]2CCC(=O)C2)C(=O)Nc2cnccn2)cc1Cl | 1.09% (inactive) |
